MCF10A rereplic: inducers of DNA re-replication in MCF 10A breast cells; Potency, µM (series often up to 46.1 µM), most hits filed as activators; 350,000 compounds, 2.9% hits; MCF 10A DNA re-replication, Hoechst nuclear intensity, 48 h; also: nearly all actives have a fitted effect of over 50% in size
KB-V1 MDR tox: KB-V1 MDR subline cytotoxicity | KB-V1 MDR cells viability, CellTiter-Glo, 72 h | Potency, µM (doses to about 46.1 µM), usual class: cytotoxic | 400,000 compounds, 3.4% hits; also: nearly all actives have a fitted effect of over 60% in size
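Potencies derive from concentration-effect curves fitted to normalized luminescence (CellTiter-Glo) of KB-V1 cells treated for 72 h at 37 degrees C in phenol-red-free DMEM containing 10% FBS.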
SW480 rerep: inducers of DNA re-replication in SW480 colon cancer cells. 340,000 compounds, 1.8% hits. AID 624297. Potency, µM (titrated, usually from 46.1 µM), usual class: activators. SW480 DNA re-replication, Hoechst DNA content imaging, 48 h; also: nearly all actives have a fitted effect of over 55% in size
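First, 250 cells per well were seeded. Next, compound or vehicle (23 nL) was pinned in, plates sat 48 hr at 37 C. Finally Hoechst was added for 40 min before fluorescence scanning.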
HT1080NT lethal: kills 2HG-producing HT-1080-NT fibrosarcoma cells; AID 686970; Potency, µM (highest dose often 46.1 µM), hits mostly cytotoxic; HT-1080-NT fibrosarcoma viability, CellTiter-Glo ATP luminescence, 48 h; 360,000 compounds, 1.6% hits;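 also: NT is the 2HG producing partner of a matched IDH1 knockdown line; nearly all actives have a fitted effect of over 55% in size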
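HT-1080-NT; 750 cells/well; 5% FBS RPMI; 48 h compound, 37 degrees C; CellTiter-Glo luminescence; curve fitting and curve-class assignment.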
KB-3-1 tox: kills parental KB-3-1 adenocarcinoma cells; KB-3-1 viability, CellTiter-Glo ATP luminescence, 72 h; Potency, µM (highest dose often 46.1 µM), usual class: cytotoxic; 400,000 compounds, 1.4% hits; AID 1347075; also: nearly all actives have a fitted effect of over 60% in size
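KB-3-1 cells, DMEM (no phenol red) + 10% FBS; compound by pin transfer, 72 h, 37 °C. Readout: CellTiter-Glo luminescence after 10 min. Data normalized, curve-fitted.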
HT1080 IDH1KD tx: toxicity to HT-1080 IDH1 knockdown cells (counter line); HT-1080 IDH1 knockdown viability, ATP luminescence, 48 h; Potency, µM (titrated, usually from 46.1 µM), actives largely listed as cytotoxic; 360,000 compounds, 2% hits; AID 686971
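Luminescent ATP read-out (CellTiter-Glo, 10 min at room temperature) after 48 h compound exposure at 37 °C gave viability of IDH1-knockdown HT-1080 cells. Activity was normalised to DMSO and cell-free wells, then fitted as concentration-response curves.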
Large screens that a line does not name were inactive. Sampled rows, rich in hits. Any-hit rate of the full collection: about 8%. Calls follow the shape of the dose curve; as a rule, active = well fitted curve in the direction sought with a large enough effect; inconclusive = small, poorly fitted or top-dose-only effect, or another doubt; inactive = no such curve, though single readings can be large; an effect the other way counts as inactive or inconclusive.

COc1ccc(C2(O)C(=O)Nc3ccc(C)cc32)cc1 (configuration not stated)	KB-V1 MDR tox inconclusive
COc1cc([C@H]2c3[nH]c4ccccc4c3C[C@H]3C(=O)N4[C@@H](c5cc(OC)c(OC)c(OC)c5)c5[nH]c6ccccc6c5C[C@H]4C(=O)N23)cc(OC)c1OC	MCF10A rereplic inconclusive, SW480 rerep inconclusive, HT1080NT lethal 11.6µM, HT1080 IDH1KD tx 14.6µM
CC(C)c1ccc(C2C3=C(COC3=O)Nc3cc4c(cc32)OCO4)cc1 (configuration not stated)	MCF10A rereplic inconclusive, KB-V1 MDR tox 1.16µM, SW480 rerep inconclusive, HT1080NT lethal 1.46µM, KB-3-1 tox 0.731µM, HT1080 IDH1KD tx 1.64µM
Cc1nn(-c2ccccc2)c(N2CCCC2)c1/C=N/NC(=O)c1ccccc1O	MCF10A rereplic inconclusive, HT1080 IDH1KD tx inconclusive
O=C(Nc1ccc(O)cc1)c1ccc(NC(=O)c2cccs2)cc1	MCF10A rereplic 18.4µM, HT1080NT lethal 9.2µM, KB-3-1 tox 18.4µM, HT1080 IDH1KD tx 23.1µM
COCc1ccc(-c2c(-c3ccc(OC)cc3)oc(=O)c3cc(OC)c(OC)cc23)cc1	MCF10A rereplic 2.6µM
CN(C)CCCNc1cc(-c2ccccc2)nc2cc(-c3cccc(F)c3)nn12	MCF10A rereplic 20.6µM, KB-V1 MDR tox inconclusive, SW480 rerep inconclusive, HT1080NT lethal inconclusive, KB-3-1 tox inconclusive, HT1080 IDH1KD tx inconclusive
CC(C)N1CC(C(=O)Nc2ccccc2)CC1=O (configuration not stated)	KB-V1 MDR tox inconclusive
Cc1ccc(OCc2nc(C#N)c(NCCc3ccccc3)o2)cc1	none (no result: MCF10A rereplic, SW480 rerep, HT1080NT lethal, HT1080 IDH1KD tx)
Cn1cc(CN2CCCC(C(=O)c3ccc(-c4ccccc4)c(F)c3)C2)cn1 (configuration not stated)	KB-V1 MDR tox inconclusive, SW480 rerep inconclusive, HT1080NT lethal 23µM, HT1080 IDH1KD tx 16µM
O=C1c2ccccc2C(=O)N1CCc1c[nH]c2ccccc12	KB-V1 MDR tox inconclusive
O=C(Nc1cccc(Cl)c1)Nc1nnc(CSCCOc2ccc(Cl)cc2)s1	MCF10A rereplic 5.17µM, SW480 rerep inconclusive, HT1080NT lethal 16.4µM, KB-3-1 tox inconclusive, HT1080 IDH1KD tx 18.4µM
C=CCN1C(=O)C(CC(=O)NCC)SC1=Nc1cc(Cl)ccc1Cl (configuration not stated)	none
CCc1ccc(-c2nc(CN3CCC(C(=O)NCCN(CC)c4ccccc4)CC3)c(C)o2)cc1	MCF10A rereplic inconclusive, KB-V1 MDR tox 4.6µM, SW480 rerep inconclusive
Cn1c2ccccc2c(=O)c2cc(C#Cc3ccccn3)ccc21	none
CC1=CC(=O)N(c2cccc3c(N4C(=O)C=C(C)C4=O)cccc23)C1=O	MCF10A rereplic inconclusive, SW480 rerep 13µM, KB-3-1 tox inconclusive, HT1080 IDH1KD tx 26µM
CCOC(=O)c1sc(-c2ccccc2)cc1NC(=O)c1ccc(S(=O)(=O)N(CCOC)CCOC)cc1	none
Cc1ccc(NC(=O)C2C3C=CC4(O3)C2C(=O)N(CCCN2CCOCC2)C4C(=O)NC2CCCCC2)cc1Cl (configuration not stated)	KB-3-1 tox inconclusive
CCCCCCSc1cccc(-c2nc3cc(C)ccn3c2NCc2ccccc2)c1	MCF10A rereplic inconclusive, KB-V1 MDR tox inconclusive, HT1080NT lethal inconclusive, KB-3-1 tox inconclusive, HT1080 IDH1KD tx inconclusive
Cc1ccc(C(=O)c2ncc[nH]2)cc1	none
CCCNC(=O)c1cccc(S(=O)(=O)N2CC3(C)CC2CC(C)(C)C3)c1 (configuration not stated)	KB-V1 MDR tox 2.06µM
Cc1cc(N2CCN(C)CC2)ccc1NC(=O)c1c2c(nc3ccccc13)CCN(Cc1ccccc1)C2	KB-V1 MDR tox inconclusive, SW480 rerep inconclusive, HT1080NT lethal 5.8µM, HT1080 IDH1KD tx 4.6µM
COc1ccc2sc(-c3ccccc3OC)c(-c3ccc(O)cc3)c2c1	MCF10A rereplic 16µM
O=C(NC1CCCCC1)c1ccccc1NC(=O)C1CC(=O)N(c2ccccc2)C1 (configuration not stated)	none
CC(Oc1ccc(F)cc1)C(=O)N1CCC(c2nc3ccccc3s2)CC1 (configuration not stated)	KB-V1 MDR tox 8.2µM (no result: MCF10A rereplic, SW480 rerep, HT1080NT lethal, HT1080 IDH1KD tx)
Cc1cc(OCC(=O)Nc2sc3c(c2C#N)CC(C)(C)NC3(C)C)c(C(C)C)cc1Cl	MCF10A rereplic 18µM
CCC(=O)N1CCN(c2ccc(Cl)cc2NC(=O)Cc2ccc(Cl)cc2)CC1	KB-V1 MDR tox 3.7µM, HT1080 IDH1KD tx inconclusive
COC(=O)c1ccc(Oc2cc(C)nc(-n3nc(C)cc3C)n2)cc1	MCF10A rereplic 2.1µM, KB-V1 MDR tox 1.8µM, SW480 rerep 0.82µM, HT1080NT lethal 1.3µM, KB-3-1 tox 1.3µM, HT1080 IDH1KD tx 1.1µM
OC[C@@H]1CN(Cc2ccc(F)cc2)C[C@H](n2cnc3c(Nc4ccccc4)ncnc32)O1	none (no result: MCF10A rereplic, SW480 rerep)
COc1cc(/C=N/NC(=O)COc2c(C)cc([N+](=O)[O-])cc2C)ccc1OC(=O)c1ccccc1	SW480 rerep inconclusive, HT1080NT lethal inconclusive, HT1080 IDH1KD tx 18µM
